Experimental data as given in PubChem BioAssay (NCI).
The panel holds about 83,000 compounds, 20% with a hit somewhere; the sample as a whole holds those more often.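 Plates (96-well) were seeded with cells, treated with compound at one concentration, and incubated for 48 hours before percent growth was determined.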 The source made the active and inactive calls. How the source made its calls: active means growth percent below 10; inactive means the rest.

Assays:
Test in all cases: NCI-60 one-dose screen, 48 h (100 = growth as untreated, 0 = no growth, -100 = all killed)
Settings in all cases: 10 µM unless noted
DU-145 prostate = system: DU-145 prostate
K-562 leukemia = system: K-562 leukemia
MALME-3M melanoma = system: MALME-3M melanoma
MDA-MB-231 breast = system: MDA-MB-231 breast
RXF 393 renal = system: RXF 393 renal
SF-268 CNS = system: SF-268 CNS
SF-295 CNS = system: SF-295 CNS
SF-539 CNS = system: SF-539 CNS
UACC-257 melanoma = system: UACC-257 melanoma
HCT-15 colon = system: HCT-15 colon
HT29 colon = system: HT29 colon
SNB-75 CNS = system: SNB-75 CNS
SNB-19 CNS = system: SNB-19 CNS
U251 CNS = system: U251 CNS
PC-3 prostate = system: PC-3 prostate
SK-MEL-5 melanoma = system: SK-MEL-5 melanoma
UACC-62 melanoma = system: UACC-62 melanoma
LOX IMVI melanoma = system: LOX IMVI melanoma
SK-MEL-28 melanoma = system: SK-MEL-28 melanoma

Row | Structure (SMILES) | growth (DU-145 prostate) | growth (K-562 leukemia) | growth (MALME-3M melanoma) | growth (MDA-MB-231 breast) | growth (RXF 393 renal) | growth (SF-268 CNS) | growth (SF-295 CNS) | growth (SF-539 CNS) | growth (UACC-257 melanoma) | growth (HCT-15 colon) | growth (HT29 colon) | growth (SNB-75 CNS) | growth (SNB-19 CNS) | growth (U251 CNS) | growth (PC-3 prostate) | growth (SK-MEL-5 melanoma) | growth (UACC-62 melanoma) | growth (LOX IMVI melanoma) | growth (SK-MEL-28 melanoma)
1 | Clc1ccc2c(NC3CCC(N4CCOCC4)CC3)ccnc2c1 (configuration not stated) | 90.9% (inactive) | 48.6% (inactive) | 89.3% (inactive) | 81.7% (inactive) | 90.3% (inactive) | 108% (inactive) | 47.1% (inactive) | 91.4% (inactive) | 56.6% (inactive) | 93.5% (inactive) | 84.7% (inactive) | 82.7% (inactive) | 79.3% (inactive) | 81.1% (inactive) | 62.3% (inactive) | 53.4% (inactive) | 77.4% (inactive) | 68.6% (inactive) | 97.3% (inactive)
2 | O=C1C(Cl)=C(NCCCCCCNC2=C(Cl)C(=O)c3ccccc3C2=O)C(=O)c2ccccc21 | 104% (inactive) | 69.7% (inactive) | 88.8% (inactive) | 78.2% (inactive) | 123% (inactive) | 98.2% (inactive) | 114% (inactive) | 115% (inactive) | 75% (inactive) | 63.3% (inactive) | 98.7% (inactive) | 117% (inactive) | 96.3% (inactive) | 89.9% (inactive) | 82.2% (inactive) | 53.2% (inactive) | 83.5% (inactive) | 36.3% (inactive) | 111% (inactive)
3 | CCOC(=O)c1cc2c(n1C)-c1nc(NC(C)=O)sc1CCC2 | 94.3% (inactive) | 96.6% (inactive) | 108% (inactive) | 55.1% (inactive) | 83.1% (inactive) | 77.4% (inactive) | 84.1% (inactive) | 83.2% (inactive) | 67.8% (inactive) | 88.3% (inactive) | 88% (inactive) | 71.4% (inactive) | 83.6% (inactive) | 78.2% (inactive) | 51% (inactive) | 80.4% (inactive) | 69.5% (inactive) | 79.6% (inactive) | 107% (inactive)
4 | Cc1ccc(/C=C2\COc3ccc(O)cc3C2=O)cc1 | 103% (inactive) | 17.9% (inactive) | 90.3% (inactive) | 90.7% (inactive) | 96.3% (inactive) | 86.3% (inactive) | 105% (inactive) | 98.7% (inactive) | 103% (inactive) | 70.8% (inactive) | 57.7% (inactive) | 84.6% (inactive) | 87.5% (inactive) | 69.9% (inactive) | 86% (inactive) | 97.7% (inactive) | 86.1% (inactive) | 57% (inactive) | 103% (inactive)
5 | CCCCCCC12CCC(=O)N1CCc1cncn12 (configuration not stated) | 109% (inactive) | 100% (inactive) | 120% (inactive) | 110% (inactive) | 92.4% (inactive) | 120% (inactive) | 105% (inactive) | 106% (inactive) | 101% (inactive) | 102% (inactive) | 100% (inactive) | 116% (inactive) | 105% (inactive) | 100% (inactive) | 98.3% (inactive) | 99.1% (inactive) | 95.6% (inactive) | 102% (inactive) | 112% (inactive)
6 | CCN(CC)CCn1c2ccc(O)cc2c2sc3cc(O)ccc3c(=O)c21 | 43.6% (inactive) | 14.8% (inactive) | 15.6% (inactive) | 43.5% (inactive) | 26.6% (inactive) | 42% (inactive) | 17.6% (inactive) | 18.1% (inactive) | 55.4% (inactive) | 29.1% (inactive) | – | 76.1% (inactive) | 23.4% (inactive) | 28.8% (inactive) | 31.5% (inactive) | 60.7% (inactive) | 39.4% (inactive) | 8.55% (active) | 54.5% (inactive)
7 | O=[N+]([O-])c1cccc(-c2nc3cc4nc5ccccc5[nH]c4cc3n2)c1 | 106% (inactive) | 90.9% (inactive) | 113% (inactive) | 110% (inactive) | 115% (inactive) | 98.2% (inactive) | 100% (inactive) | 106% (inactive) | 98.3% (inactive) | 99.5% (inactive) | 100% (inactive) | 101% (inactive) | 102% (inactive) | 98.2% (inactive) | 93.2% (inactive) | 96.4% (inactive) | 97.5% (inactive) | 99.8% (inactive) | 113% (inactive)
8 | COc1cc(-c2csc(NC(=O)c3ccc(N4CCOCC4)c(C(F)(F)F)c3)n2)cc(OC)c1OC | 53.4% (inactive) | 18.9% (inactive) | 29.3% (inactive) | 71.4% (inactive) | 62% (inactive) | 40% (inactive) | 21.9% (inactive) | 49.6% (inactive) | 26.6% (inactive) | 11% (inactive) | 43.2% (inactive) | 57.2% (inactive) | 62.6% (inactive) | 47.3% (inactive) | 11% (inactive) | -6.45% (active) | -6.31% (active) | 23.1% (inactive) | 36.6% (inactive)
9 | COc1cc(C2c3cc(OC(C)=O)c(OC)cc3CC3C(=O)OCC32)ccc1OC(C)=O (configuration not stated) | 115% (inactive) | 115% (inactive) | 112% (inactive) | 105% (inactive) | 115% (inactive) | 111% (inactive) | 112% (inactive) | 99.4% (inactive) | 103% (inactive) | 104% (inactive) | 97.6% (inactive) | 94.5% (inactive) | 116% (inactive) | 92.6% (inactive) | 68.3% (inactive) | 109% (inactive) | 103% (inactive) | 103% (inactive) | 122% (inactive)
10 | CCN(C)S(=O)(=O)Nc1cccc(Nc2ncnc3cc(NC(=O)CCl)ccc23)c1Cl | -49.8% (active) | 4.5% (active) | -51.7% (active) | -38.4% (active) | -11.9% (active) | 7.08% (active) | 15.3% (inactive) | -40.3% (active) | 34.4% (inactive) | -12.3% (active) | -56.9% (active) | 6.04% (active) | 16.7% (inactive) | -77.4% (active) | 0.153% (active) | -83.6% (active) | -22.5% (active) | -79% (active) | 28.8% (inactive)
11 | O=C(CSc1nc2sc3c(c2c(=O)n1-c1ccccc1)CCCCC3)N/N=C/c1cccc([N+](=O)[O-])c1 | 16.5% (inactive) | 56.3% (inactive) | 74.6% (inactive) | 51.1% (inactive) | 61.5% (inactive) | 44.3% (inactive) | 76.3% (inactive) | 0.0053% (active) | 66.1% (inactive) | 53.8% (inactive) | 32.3% (inactive) | 6.05% (active) | 83.6% (inactive) | 49.1% (inactive) | 38.5% (inactive) | 67.6% (inactive) | – | 76.5% (inactive) | 74% (inactive)
12 | CCOC(=O)n1ccn(C)c1=S | 112% (inactive) | 103% (inactive) | 102% (inactive) | 117% (inactive) | 115% (inactive) | 106% (inactive) | 92% (inactive) | 95.7% (inactive) | 97.3% (inactive) | 104% (inactive) | 96.2% (inactive) | 104% (inactive) | 110% (inactive) | 100% (inactive) | 91% (inactive) | 109% (inactive) | 108% (inactive) | 105% (inactive) | 108% (inactive)
13 | COc1ccc(/C=C/C(=O)c2cccc(OCCCCOc3cccc(C(=O)/C=C/c4ccc(OC)c(OC)c4)c3)c2)cc1OC | 83.3% (inactive) | 50.7% (inactive) | 77.7% (inactive) | 87.7% (inactive) | 79.1% (inactive) | 76.2% (inactive) | 47% (inactive) | 87.7% (inactive) | 57.1% (inactive) | 80.9% (inactive) | 92% (inactive) | 67.8% (inactive) | 81.6% (inactive) | 84.8% (inactive) | 67% (inactive) | 9.83% (active) | 57.7% (inactive) | 61.7% (inactive) | 86% (inactive)
14 | CCOC(=O)c1ccc2c(c1)nc(-c1ccccc1)n2C1CCCCC1 | 105% (inactive) | 73.1% (inactive) | 112% (inactive) | 102% (inactive) | 112% (inactive) | 108% (inactive) | 94.4% (inactive) | 104% (inactive) | 78.2% (inactive) | 78.2% (inactive) | 67.4% (inactive) | 97% (inactive) | 105% (inactive) | 88.8% (inactive) | 74.1% (inactive) | 93.8% (inactive) | 88% (inactive) | 99.2% (inactive) | 107% (inactive)
15 | CCCCNC(=O)Oc1ccc(/C(=C(/C)Cc2ccc(OC)cc2)c2ccc(OCCN3CCCC3)cc2)cc1 | 80.1% (inactive) | -27.8% (active) | 58.8% (inactive) | 69% (inactive) | 57% (inactive) | 71.8% (inactive) | 69.7% (inactive) | 86.1% (inactive) | 43.1% (inactive) | 13.5% (inactive) | -11.3% (active) | 70% (inactive) | 79.3% (inactive) | – | 60.7% (inactive) | 47% (inactive) | 45.4% (inactive) | -66.9% (active) | -0.368% (active)
